Rows were chosen to be rich in hits. Some 11% of all compounds tested hit in one or more screens of this group.
HCV inh: HCV inhibition; Huh7.5.1 HCVcc-Cre infection, luciferase reporter, 44 h; Potency, µM (series often up to 41.8 µM), inactives show at the top dose activity change, negative = inhibition, most hits filed as inhibitors; 340,000 tested, 3.4% active
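Infectious HCVcc-Cre (~0.5 moi) was added to cells just after compound, with cells seeded 4 h earlier at 1,000 per well. Luciferase activity after 44 h culture reported infection; substrate was incubated 15 min at room temperature before reading.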
Pf growth 48h: P. falciparum growth inhibition at 48 hours (one generation) | P. falciparum luciferase growth in erythrocytes, 48 h | 310,000 tested, 5.9% active | Potency, µM (titrated, usually from 28.7 µM), without a hit: at the highest dose activity change, negative = inhibition, hits mostly inhibitors
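Luciferase-expressing parasites in RBCs, 2% Hct / 0.1% parasitemia final; RPMI 1640 + 0.5% Albumax; 37 C, 5% CO2, one generation; luminescence read-out, lower signal = inhibition.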
AMA1-RON2 inh: inhibitors of Plasmodium falciparum AMA1-RON2 interaction; AlphaScreen AMA1-biotinylated RON2 peptide binding; Potency, µM (highest dose often 58.2 µM), without a hit: top-dose activity change, negative = inhibition, actives largely listed as inhibitors; 360,000 tested, 0.2% active;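 further: 0% = vehicle wells and -100% = peptide control; nearly all actives have a fitted effect of over 45% in size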
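AMA1 (3D7) with his tag at 25 nM final met compounds first, then biotinylated RON2 peptide at 25 nM; detection used donor plus acceptor beads, 10 µg/mL apiece, read by AlphaScreen after 30 min at room temperature.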
Pf growth 96h: P. falciparum growth inhibition at 96 hour, primary screen for plastid delayed-death inhibitors | Potency, µM (top dose mostly 28.7 µM), for inactives: at the top dose activity change, negative = inhibition, usual class: inhibitors | P. falciparum luciferase reporter growth, 96 h | 320,000 tested, 6.9% active
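Infected RBCs, 2% Hct / 0.05% parasitemia final; luciferase-reporter P. falciparum; cpd 96 h, 37 C, 5% CO2; luciferase detection reagent; luminescence.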
* = called active by the depositor. The call rests on the fitted dose curve; in most records, active means well fitted curve in the direction sought with a large enough effect; inconclusive means small, poorly fitted or top-dose-only effect, or another doubt; inactive means no such curve, though single readings can be large; an effect the other way counts as inactive or inconclusive. Unless noted, on the % scale 0 is the no-effect control and ±100 the full control effect; potency means the concentration at half of the fitted maximal effect.

Results for O=C(Cc1cccc(NC(=O)C2CCCN(C(=O)C3CC3)C2)c1)Nc1cccc(C(=O)N2CCCCC2)c1 (stereo not given) ?
HCV inh: inconclusive; AMA1-RON2 inh: 0%

How did O=C1C2C3C=CC(C2C(=O)N1c1cccc(O)c1)C1C2C(=O)N(c4cccc(O)c4)C(=O)C2C31 (stereo not given) do in these assays?
HCV inh: -9%; Pf growth 48h: -11%; AMA1-RON2 inh: -5%; Pf growth 96h: 47%

How did CC(C)(C)c1ccc(-c2cc(C(=O)NNC(=O)Nc3ccccc3)c3ccccc3n2)cc1 do in these assays?
HCV inh: inconclusive; AMA1-RON2 inh: 88%; Pf growth 96h: 4.7µM*

Results for N#CCCn1cc(C(=O)CN2C(=O)C(=O)N(C3CCCC3)C2=O)c2ccccc21 ?
HCV inh: -1%; Pf growth 48h: inconclusive; AMA1-RON2 inh: 2%; Pf growth 96h: -21%

Results for FC(F)(F)c1cccc(Cn2nnnc2-c2ccc(Cl)cc2)c1 ?
HCV inh: -4%; Pf growth 48h: inconclusive; AMA1-RON2 inh: 9%; Pf growth 96h: 8.3µM*

How did CC(=O)Oc1ccc(/C(C)=N\N2CCN(Cc3ccc(Cl)cc3)CC2)cc1 do in these assays?
HCV inh: inconclusive; Pf growth 48h: 144%; AMA1-RON2 inh: -14%; Pf growth 96h: inconclusive

Results for COc1ccc(OC)c(C2CC(=O)Nc3c2c(=O)[nH]c2ncnn32)c1 (stereo not given) ?
HCV inh: 20%; Pf growth 48h: 23%; AMA1-RON2 inh: -10%; Pf growth 96h: 15%

Results for COc1ccc2[nH]c(=O)c(CN(Cc3ccccc3)C(=S)NCC3CCCO3)cc2c1 (stereo not given) ?
HCV inh: inconclusive; Pf growth 48h: 9%; AMA1-RON2 inh: -7%; Pf growth 96h: 169%

What do the screens show for `CCOc1ccccc1C(=O)Nc1ccccc1-c1ccccc1`?
HCV inh: -22%; Pf growth 48h: 13%; AMA1-RON2 inh: 15%; Pf growth 96h: 4.1µM*

How did COc1ccccc1-c1c(C)nn2c(N3CCC(C(N)=O)CC3)cc(C)nc12 do in these assays?
HCV inh: 2%; Pf growth 48h: -27%; AMA1-RON2 inh: 3%; Pf growth 96h: inconclusive

How did CN1C(=O)/C(=C/c2ccccc2OCc2cccc(F)c2)NC1=S do in these assays?
HCV inh: inconclusive; Pf growth 48h: inconclusive; AMA1-RON2 inh: -5%; Pf growth 96h: 1%

Results for COc1ccc(CCN(C)C(=O)CSc2nc3ncc(Cl)cc3[nH]2)cc1OC ?
HCV inh: 20%; Pf growth 48h: -24%; AMA1-RON2 inh: 2%; Pf growth 96h: inconclusive

How did Cc1ccc(NC(=O)CN(C)C(=O)COc2cc(F)ccc2[N+](=O)[O-])cc1 do in these assays?
HCV inh: -1%; Pf growth 48h: 3%; AMA1-RON2 inh: 9%; Pf growth 96h: 39%

Results for Cn1cnnc1SCC(=O)c1c[nH]c2ccccc12 ?
HCV inh: 3%; Pf growth 48h: 96%; AMA1-RON2 inh: 9%

What do the screens show for `CCn1c(O)c(/C=C2\C=Nc3ccccc32)sc1=O`?
HCV inh: inconclusive; Pf growth 48h: 82%; AMA1-RON2 inh: -7%; Pf growth 96h: 7.4µM*

How did COc1ccc(N2CCN(C(=O)c3cccc(N4C(=O)C5C6C=CC(C6)C5C4=O)c3)CC2)cc1 (stereo not given) do in these assays?
HCV inh: 4%; Pf growth 48h: 10µM*; AMA1-RON2 inh: 2%; Pf growth 96h: 61%

What do the screens show for `O=C(c1ccccc1)C(CN1CCCC1)c1ccccc1` (stereo not given)?
HCV inh: inconclusive; Pf growth 48h: inconclusive; AMA1-RON2 inh: 6%; Pf growth 96h: 12µM*

Results for Cc1sc2nc3c(C(=O)N4CCCC4)cc(C(=O)c4ccccc4O)cn3c(=O)c2c1C ?
HCV inh: inconclusive; Pf growth 48h: 13µM*; AMA1-RON2 inh: 10%; Pf growth 96h: inconclusive

Results for CCCCN1CC(COCc2ccccc2)Oc2cccc(OCCN3C(=O)[C@@H]4[C@H](C3=O)C3C=C[C@H]4C3)c2S1(=O)=O (stereo not given in full) ?
HCV inh: 10µM*; AMA1-RON2 inh: -9%

What do the screens show for `COc1cccc(-c2nn(C)c3sc(C(=O)NCc4ccc(C)o4)cc23)c1`?
HCV inh: 2.8µM*; Pf growth 48h: inconclusive; AMA1-RON2 inh: -7%; Pf growth 96h: inconclusive

Results for O=C(NCc1ccccc1)C1CCCN1S(=O)(=O)c1cccc2cccnc12 (stereo not given) ?
HCV inh: 4%; Pf growth 48h: -6%; AMA1-RON2 inh: 2%; Pf growth 96h: 4.7µM*

Screening results deposited in PubChem BioAssay by National Center for Advancing Translational Sciences (NCATS).
